Screens (PubChem BioAssay)
Only some compounds are listed: those with a hit (about 17% of all), similar ones and a draw of the others.
HT1080 IDH1KD tx: kills HT-1080 cells with IDH1 knockdown; HT-1080 IDH1 knockdown viability, ATP luminescence, 48 h; Potency, µM (doses to about 46.1 µM), inactives show at the highest dose activity, negative = toxicity, most hits filed as cytotoxic; 360,000 compounds, 2% hits;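 further: 0% = DMSO wells and -100% = cell-free medium wells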
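Viability of IDH1-knockdown HT-1080 fibrosarcoma cells was assessed by CellTiter-Glo after 48 h at 37 °C with titrated compound; concentration-effect curves were classified by fit quality and response size.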
HT1080NT lethal: kills 2HG-producing HT-1080-NT fibrosarcoma cells. 360,000 compounds, 1.6% hits. Potency, µM (doses to about 46.1 µM), for the others: at the top dose activity, negative = less viability, most hits filed as cytotoxic. HT-1080-NT fibrosarcoma viability, CellTiter-Glo ATP luminescence, 48 h;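 further: NT is the 2HG producing partner of a matched IDH1 knockdown line; 0% = DMSO-treated cells and -100% = media-only wells without cells; nearly all actives have a fitted effect of over 55% in size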
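A 48-hour cytotoxicity screen used HT-1080-NT cells plated 2 hours before compound delivery. ATP-based CellTiter-Glo luminescence measured viability, normalized to DMSO and no-cell controls.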
DT40 TDP1 no CPT: qHTS for Inhibitors of human tyrosyl-DNA phosphodiesterase 1 (TDP1): qHTS in cells in absence of CPT; DT40 Tdp1-/- hTDP1 cells, no CPT, ATP luminescence, 48 h; Potency, µM (highest dose often 46.2 µM), inactives show at the highest dose activity change, negative = growth inhibition, most hits filed as inhibitors; 420,000 compounds, 15% hits; AID 686978, 2013; further: on the % scale 0 is the no-effect control and ±100 the full control effect; nearly all actives have a fitted effect of over 55% in size
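Camptothecin absent (DMSO only). Human TDP1-complemented DT40 knockout cells, 400 cells/well, 37 °C for minimum 48 hr; ATP measured via CellTiter-Glo, 30 min dark incubation, luminescence.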
TDP1 cell CPT: growth inhibition of DT40 Tdp1-/-;hTDP1 cells with camptothecin (screen for TDP1 inhibitors). chicken DT40 Tdp1-/-;hTDP1 cells + 20 nM CPT, ATP luminescence, 48 h. Potency, µM (series often up to 46.2 µM), inactives show at the highest dose activity change, negative = growth inhibition, most hits filed as inhibitors. 420,000 compounds, 12% hits. AID 686979; further: on the % scale 0 is the no-effect control and ±100 the full control effect; nearly all actives have a fitted effect of over 55% in size
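Chicken DT40 Tdp1-/- cells stably complemented with human TDP1 were seeded at 400 cells/well in medium containing 20 nM camptothecin, exposed to pin-transferred compounds, and grown at 37 °C for at least 48 hr. Viability was read as ATP luminescence.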
TGFb inhibitor: blocks TGF-b signaling; HepG2 CAGA-GFP TGF-b/SMAD3 reporter, GFP fluorescence, 18 h; TGF-beta stimulated, 500 pg/mL final; Potency, µM (doses to about 46.1 µM), for inactives: top-dose activity, negative = inhibition, actives largely listed as inhibitors; 410,000 compounds, 1.2% hits; further: on the % scale 0 is the no-effect control and ±100 the full control effect; nearly all actives have a fitted effect of over 65% in size
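HEPG2 CAGA-GFP cells (1000/well, DMEM with 1% FBS) were pre-incubated 2 h at 37 degrees C, given compound by pin tool, then stimulated with TGF-beta at 500 pg/mL final for 18 h before per-cell GFP fluorescence imaging.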
HepG2 viability: HepG2 cytotoxicity, counter-screen for TGF-b inhibitors; Potency, µM (top dose mostly 46.1 µM), inactives show top-dose activity change, negative = cytotoxicity, usual class: cytotoxic; AID 588856; HepG2 CAGA-GFP viability, ATP luminescence, 18 h; 410,000 compounds, 0.76% hits
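HepG2 CAGA-GFP cells (1000/well, DMEM with 1% FBS) received compound, then TGF-beta at 500 pg/mL final, and were incubated 18 hours at 37 degrees C. Viability was read by CellTiter-Glo luminescence. Media-only wells were set as complete cell-killing and DMSO as no toxicity.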
* marks the source's active call; other numbers are inactive results; [ ] = remark or other dose. The call rests on the fitted dose curve; in most records, active means well fitted curve in the direction sought with a large enough effect; inconclusive means small, poorly fitted or top-dose-only effect, or another doubt; inactive means no such curve, though single readings can be large; an effect the other way counts as inactive or inconclusive. Potency means the concentration at half of the fitted maximal effect.

For CCc1nc(SC)ncc1C(=O)NCc1cccc(Br)c1 the results were DT40 TDP1 no CPT 0.6%, TDP1 cell CPT 5.1%, TGFb inhibitor -20.3% and HepG2 viability 3.2%.
Screening CC(=O)c1cccc(NC(=S)NNC(=O)c2ccc(C)c([N+](=O)[O-])c2)c1 returned HT1080 IDH1KD tx -3.3%, HT1080NT lethal -6.9%, DT40 TDP1 no CPT 0.3%, TDP1 cell CPT -8.1%, TGFb inhibitor -10.8% and HepG2 viability -32.8%.
Screening COC(=O)c1scc(-c2ccc(C)cc2)c1S(=O)(=O)Nc1ccc(N(C)C)cc1 returned DT40 TDP1 no CPT 14.6µM*, TDP1 cell CPT 16.4µM*, TGFb inhibitor 0.5% and HepG2 viability -12.5%.
For COc1ccc(N2CCN(c3ncnc4scc(-c5ccccc5)c34)CC2)cc1 the results were HT1080 IDH1KD tx inconclusive, HT1080NT lethal inconclusive, DT40 TDP1 no CPT 16.4µM*, TDP1 cell CPT -15.3%, TGFb inhibitor inconclusive and HepG2 viability 2.3%.
`C[C@]12C(=O)N(c3cccc(F)c3)C(=O)N1[C@@H]1c3ccccc3OC[C@@H]1[C@H]2c1ccccc1` gave HT1080 IDH1KD tx -2.2%, HT1080NT lethal -2.1%, DT40 TDP1 no CPT 20.6µM*, TDP1 cell CPT 11.6µM*, TGFb inhibitor -13.6% and HepG2 viability -8.8%.
Screening CC1CN=C(NS(=O)(=O)c2ccccc2)N1 (stereo not drawn) returned HT1080 IDH1KD tx -4.1%, HT1080NT lethal -2.2%, DT40 TDP1 no CPT -2.5%, TDP1 cell CPT 8.9%, TGFb inhibitor -6.9% and HepG2 viability -20.4%.
`CCCn1c(SCC(=O)Nc2ccccc2C(=O)NC2CC2)n[nH]c1=O` gave HT1080 IDH1KD tx -1.4%, HT1080NT lethal -0.2%, DT40 TDP1 no CPT 17.3%, TDP1 cell CPT -14.4%, TGFb inhibitor 0.9% and HepG2 viability 1.0%.
`CCCCN(CC)C(=O)C1CCC(CNS(=O)(=O)c2cccc3nsnc23)CC1` (stereo not drawn) gave HT1080 IDH1KD tx -11.1%, HT1080NT lethal -2.6%, DT40 TDP1 no CPT 9.2µM*, TDP1 cell CPT 23.1µM*, TGFb inhibitor -7.2% and HepG2 viability -18.1%.
NS(=O)(=O)c1ccc(NC(=O)CN2CCCc3ccccc32)cc1 was read as HT1080 IDH1KD tx -20.3%, HT1080NT lethal -11.1%, DT40 TDP1 no CPT -24.2%, TDP1 cell CPT -22.4%, TGFb inhibitor -1.8% and HepG2 viability 8.1%.
COCCC(=O)N1CCC(Oc2ccc(C(=O)NCCn3cccn3)cc2)CC1 was read as HT1080 IDH1KD tx 8.4%, HT1080NT lethal 7.4%, DT40 TDP1 no CPT 3.3%, TDP1 cell CPT 10.9%, TGFb inhibitor -25.2% and HepG2 viability 0.6%.
CC(OC(=O)CCc1nc2ccccc2c(=O)[nH]1)C(=O)c1ccc(Br)cc1 (stereo not drawn) was read as HT1080 IDH1KD tx 6.9%, HT1080NT lethal 7.8%, DT40 TDP1 no CPT -4.9%, TDP1 cell CPT -6.6%, TGFb inhibitor -1.0% and HepG2 viability -5.9%.
Screening CCOc1ccc(NC(=O)C2CCCN(c3ccc(Sc4ccc(C)cc4)nn3)C2)cc1 (stereo not drawn) returned DT40 TDP1 no CPT -21.0%, TDP1 cell CPT -14.3%, TGFb inhibitor -25.7% and HepG2 viability -3.0%.
O=C(CC1SC(=Nc2ccccc2)N(CCc2ccccn2)C1=O)Nc1ccc(F)cc1 (stereo not drawn) was read as HT1080 IDH1KD tx inconclusive, HT1080NT lethal inconclusive, DT40 TDP1 no CPT inconclusive, TDP1 cell CPT inconclusive, TGFb inhibitor inconclusive and HepG2 viability -2.9%.
Screening Cc1sc2ncn(CCn3cnc4sc(C)c(C)c4c3=O)c(=O)c2c1C returned HT1080 IDH1KD tx -0.1%, HT1080NT lethal -0.5%, DT40 TDP1 no CPT 20.6µM*, TDP1 cell CPT inconclusive, TGFb inhibitor -4.2% and HepG2 viability -1.8%.
CCC(CC)NC(=O)c1cc2c(C)nn(Cc3ccccc3Cl)c2s1 was read as HT1080 IDH1KD tx inconclusive, HT1080NT lethal -29.6%, DT40 TDP1 no CPT inconclusive, TDP1 cell CPT 23.1µM*, TGFb inhibitor -9.6% and HepG2 viability -7.4%.
O=C(O)C1Cc2ccccc2CN1C(=O)CCl (stereo not drawn) was read as HT1080 IDH1KD tx 24.9%, HT1080NT lethal 17.5%, DT40 TDP1 no CPT 2.7%, TDP1 cell CPT 16.6%, TGFb inhibitor -1.7% and HepG2 viability -10.6%.
`Cc1cccc(C(=O)Oc2c(Sc3ccccc3)c(C)nn2C(C)(C)C)c1` gave DT40 TDP1 no CPT 23.1µM*, TDP1 cell CPT inconclusive, TGFb inhibitor inconclusive and HepG2 viability -33.9%.
`COc1ccc(C(C)=O)cc1COC(=O)c1ccc(OCc2c(C)noc2C)cc1` gave HT1080 IDH1KD tx -14.4%, HT1080NT lethal -0.2%, DT40 TDP1 no CPT -15.7%, TDP1 cell CPT -8.4%, TGFb inhibitor -6.0% and HepG2 viability -23.2%.
`CCOc1ccc(Cl)cc1-c1cc(C(=O)Nc2ccc(F)cc2)[nH]n1` gave HT1080 IDH1KD tx inconclusive, HT1080NT lethal inconclusive, DT40 TDP1 no CPT 16.4µM*, TDP1 cell CPT inconclusive, TGFb inhibitor inconclusive and HepG2 viability -22.9%.
For CCc1ccc(CNC(=O)CCn2c(=O)c3cccn3c3ccc(F)cc32)cc1 the results were DT40 TDP1 no CPT inconclusive, TDP1 cell CPT inconclusive, TGFb inhibitor -12.9% and HepG2 viability 0.2%.
CC1Cc2ccccc2N1C(=O)CSc1nnc(-c2cccc(Cl)c2)o1 (stereo not drawn) was read as DT40 TDP1 no CPT inconclusive, TDP1 cell CPT 14.6µM*, TGFb inhibitor -0.6% and HepG2 viability -4.3%.
Screening CC(C)CNC(=O)c1cc(-c2ccco2)on1 returned HT1080 IDH1KD tx 5.8%, HT1080NT lethal 3.1%, DT40 TDP1 no CPT 17.8µM*, TDP1 cell CPT 15.8µM*, TGFb inhibitor 10.1% and HepG2 viability 1.9%.
CC(C)CN1CCN(C(=O)COC(=O)c2ccc(S(C)(=O)=O)c([N+](=O)[O-])c2)CC1 was read as TGFb inhibitor 4.47µM* and HepG2 viability 4.47µM*.
COc1ccc(C(=O)N2CCC3(CC2)CN(C(=O)Nc2cccc(C#N)c2)C3)cc1 was read as DT40 TDP1 no CPT inconclusive and TDP1 cell CPT -13.1%.
`O=C(N/N=C/c1ccc([N+](=O)[O-])o1)c1ccc2c(c1)OCO2` gave HT1080 IDH1KD tx inconclusive, HT1080NT lethal inconclusive, DT40 TDP1 no CPT 5.8µM*, TDP1 cell CPT 2.31µM*, TGFb inhibitor 15.8µM* and HepG2 viability 11.2µM*.
